From PubChem BioAssay AID504832 (National Center for Advancing Translational Sciences (NCATS), 2011) come the findings set out here.

Each structure is given as a SMILES string. Screen size: about 310,000 compounds; about 18,000 (5.8%) were called active. Roughly 22% stayed inconclusive and do not appear here. The call rests on the fitted dose curve; in most records, active means well fitted inhibition curve with a large enough effect; inconclusive means small, poorly fitted or top-dose-only effect, or another doubt; inactive means no such curve, though single readings can be large or run the other way. The full list was thinned out, with actives kept by preference.
On the % scale 0 is the no-effect control and ±100 the full control effect; potency means the concentration at half of the fitted maximal effect.

This test is described as follows: Primary qHTS for delayed death inhibitors of the malarial parasite plastid, 48 hour incubation. The settings on record: P. falciparum luciferase growth in erythrocytes; series mostly up to 28.7 µM; activity change, negative = inhibition: at the top concentration. The procedure, abridged:
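Luminescence readout; reporter = integrated firefly luciferase in P. falciparum. RBC culture at 2% hematocrit, 0.1% parasitemia final, 37 C/5% CO2; decreased signal taken as growth inhibition.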
`COc1ccccc1-c1cnn2c(N3CCOCC3)cc(C)nc12`: the “activity change, negative = inhibition” value is 95.7% (inactive).

As for `CCC1C(C#N)=C(SC)NC2=C1C(=O)CC(C)(C)C2` (configuration not stated), the “activity change, negative = inhibition” value is -22% (inactive).

Consider `O=C(Nc1ccccc1N1CCCC1)c1ccc2ccccc2c1`, for which the “activity change, negative = inhibition” value is 10% (inactive).

Take `CC(C)[C@@H](C(=O)O)N(Cc1cccc(CN([C@H](C(=O)O)C(C)C)S(C)(=O)=O)c1)S(C)(=O)=O`: the “activity change, negative = inhibition” value is 39.7% (inactive).

`CC(=O)c1sc(NC(=O)CCCOc2ccccc2C)nc1C`: the “activity change, negative = inhibition” value is 9.54% (inactive).

`O=C(CN1CCN(Cc2ccccc2)CC1)Nc1ccc(F)c(F)c1`: the “activity change, negative = inhibition” value is -8.06% (inactive).

As to `O=C(C1CC1)N1N=C(c2ccc(Br)cc2)CC1(O)C(F)(F)F` (configuration not stated), the activity change, negative = inhibition was -12.6% [at 0.00184 µM] (inactive).

`Cc1cc(=O)oc2c(C)c(OCC(=O)N3CCN(Cc4ccc5c(c4)OCO5)CC3)ccc12`: the “activity change, negative = inhibition” value was 4.8% (inactive).

In the case of `CC(=O)c1nn(-c2cccc(C(F)(F)F)c2)c(=O)[nH]c1=O`, the “activity change, negative = inhibition” value is -16.7% (inactive).

As for `Cc1ccc(NC(=O)C2CCN(S(=O)(=O)c3ccc4c(c3)NC(=O)CO4)CC2)cc1C`, the “activity change, negative = inhibition” value was -17.5% (inactive).

As to `Cc1cc(-c2ccc(S(=O)(=O)N3CCc4ccccc4C3)s2)on1`, the “activity change, negative = inhibition” value was 0.317% (inactive).

`CCc1nc(NCCO)c(C#N)c2c1CCCC2`: the “activity change, negative = inhibition” value is 1.82% (inactive).

As for `COc1ccc(C/C(C)=N/NC(=O)c2ccncc2)cc1`, the “activity change, negative = inhibition” value is -0.335% (inactive).

As to `COc1cccc(NC(=O)C(=O)c2cn(CC(=O)N3CCOCC3)c3ccccc23)c1`, the “activity change, negative = inhibition” value was 63.7% (inactive).

With `O=C(NCC(=O)N1CCN(c2ncc(C(F)(F)F)cc2Cl)CC1)c1ccc(Br)o1`, the “activity change, negative = inhibition” value is -23% (inactive).

Regarding `CC(C)CN(C(=O)Cn1c(=O)cnc2ccccc21)C1CCS(=O)(=O)C1` (configuration not stated), the “activity change, negative = inhibition” value was 13.7% (inactive).

Turning to `O=Cc1cn(-c2ccccc2)nc1-c1ccccn1`, the “activity change, negative = inhibition” value is 21.5% (inactive).

Consider `COc1ccc(Cl)cc1NC(=O)C(C)N1CCc2ccccc21` (configuration not stated), for which the Potency is 6.57 µM (active).

As for `CCc1ccc(-c2cc3c(=O)n(CC(=O)NCCCN4CCN(Cc5ccccc5)CC4)nc(C)n3n2)cc1`, the “activity change, negative = inhibition” value is -3.05% (inactive).

As to `O=c1cc(CN2CCN(S(=O)(=O)/C=C/c3ccccc3)CC2)c2ccc(O)cc2o1`, the Potency was 13.1 µM (active).

Regarding `Cc1cccc(COc2ccccc2/C=N/Nc2ccc([N+](=O)[O-])cc2)c1`, the “activity change, negative = inhibition” value was -89.6% (inactive).

Regarding `O=C(NCCCn1ccnc1)c1ccccc1F`, the “activity change, negative = inhibition” value is 10.2% (inactive).

Take `COc1ccc(Cc2nc3ccc(C(=O)N4CCC(N(C)C)C4)cc3o2)cc1` (configuration not stated): the “activity change, negative = inhibition” value is -3.86% (inactive).

Regarding `CC(=O)Cn1cnc2c(cnn2-c2ccccc2)c1=O`, the “activity change, negative = inhibition” value is 39.5% (inactive).

`CCCOc1cccc(C(=O)NCCCNC(=O)c2cccnc2)c1`: the “activity change, negative = inhibition” value is -2.92% (inactive).

As for `O=C(CCCCCn1c(=O)[nH]c2ccccc2c1=O)NCCc1c[nH]c2ccccc12`, the Potency is 8.28 µM (active).

Turning to `Cc1ccc2c(c1)N(CC(=O)NCCc1ccc(Cl)cc1)C(=O)c1cccnc1O2`, the “activity change, negative = inhibition” value is -9.42% (inactive).

`CSc1ccccc1C(=O)OCC(=O)N1CCN(C(C)=O)CC1`: the “activity change, negative = inhibition” value is -3.5% (inactive).

For `CCn1c(C(O)c2cc(OC)ccc2OC)nc2ccccc21` (configuration not stated), the “activity change, negative = inhibition” value is 1.05% (inactive).

For `Cc1cc(C)n2nc(C(=O)OCC(=O)N(CCC#N)c3ccc(F)cc3)nc2n1`, the “activity change, negative = inhibition” value was 11.8% (inactive).

For the compound `Cc1nn(Cc2ccccc2)c(C)c1C(=O)NCCCN1CCCC1=O`, the “activity change, negative = inhibition” value is 9.89% (inactive).

Consider `O=S(=O)(c1cccs1)N1CCN(CCOc2ccccc2)CC1`, for which the “activity change, negative = inhibition” value is -21.8% (inactive).

As for `COc1ccc(Nc2nc(Cl)nc(NCc3ccco3)n2)cc1`, the “activity change, negative = inhibition” value is -11.9% (inactive).

For `O=S(=O)(c1ccc2c(c1)OCCO2)N1CCc2ccccc21`, the “activity change, negative = inhibition” value is -4.28% (inactive).

`O=C(NC(=S)NC1CCS(=O)(=O)C1)c1cccc([N+](=O)[O-])c1` (configuration not stated): the “activity change, negative = inhibition” value was 11.5% (inactive).

With `COc1ccc(OC)c(C2C3=C(N=c4s/c(=C\c5cccc(O)c5)c(=O)n42)c2ccccc2CC3)c1` (configuration not stated), the Potency is 5.86 µM (active).

In the case of `CCN1CCN(C2CCCCC2NS(=O)(=O)c2ccc(Cl)cc2)CC1` (configuration not stated), the “activity change, negative = inhibition” value is 3.88% (inactive).

`CN(C)CC(O)COc1ccc(C(C)(C)c2ccc(OCC(O)CN(C)C)cc2)cc1` (configuration not stated): the Potency is 5.86 µM (active).

`CCOC(=O)N1CCN(Cc2nc(N)nc(Nc3ccc(C)cc3)n2)CC1`: the “activity change, negative = inhibition” value is 21.1% (inactive).

In the case of `CCc1nc(Nc2ccc(NC(C)=O)cc2)c2oc3ccccc3c2n1`, the “activity change, negative = inhibition” value was -3.92% (inactive).

With `CC1Cc2ccccc2N1C(=O)c1cc2sccc2n1Cc1ccccc1` (configuration not stated), the Potency is 11.7 µM (active).

As to `CCCCSCCCNC(=O)C1CCC(CNS(=O)(=O)c2ccc(NC(C)=O)cc2)CC1` (configuration not stated), the “activity change, negative = inhibition” value is 0% (inactive).

Turning to `Cc1ccc(S(=O)(=O)N(C)C)cc1NC(=O)CN1c2cccc3cccc(c23)S1(=O)=O`, the Potency was 13.1 µM (active).

Take `COc1ccc(S(=O)(=O)NC(C)c2ccccc2)cc1C(=O)N1CCCCC1` (configuration not stated): the “activity change, negative = inhibition” value is -18.6% (inactive).

With `O=C(C1CCC(=O)N(C2CC2)C1)N1CCN(c2ccc(Cl)cc2)CC1` (configuration not stated), the “activity change, negative = inhibition” value was -14.5% (inactive).

On to `COc1cc(OC)cc(C(=O)NC2CCN(C(=O)N3c4ccccc4Sc4ccccc43)CC2)c1`, for which the Potency is 13.1 µM (active).

For `COc1cc2[nH]c(=O)n(Cc3ccc(C(=O)NC4CCN(Cc5ccccc5)CC4)cc3)c(=O)c2cc1OC`, the Potency is 13.1 µM (active).

Consider `CC(C)OC(=O)c1ccc(COc2ccc3ccc(=O)oc3c2)o1`, for which the “activity change, negative = inhibition” value is 22% (inactive).

In the case of `CC(C)(C)NC(=O)C(c1ccncc1)N(C(=O)CNC(=O)c1ccco1)c1ccc2c(c1)OCO2` (configuration not stated), the “activity change, negative = inhibition” value is 2.89% (inactive).

On to `CC1CCc2sc(C(=O)N/N=C/C3CCCCC3)cc2C1` (configuration not stated), for which the “activity change, negative = inhibition” value is 22.2% (inactive).

Regarding `CCOC(=O)c1sc2nc(CSc3ccccc3)[nH]c(=O)c2c1C`, the “activity change, negative = inhibition” value is 33.8% (inactive).

On to `C/C(=N\NC(N)=S)c1ccncc1`, for which the Potency is 3.29 µM (active).
